Source: the antibiotic and cytotoxicity screens of Wong et al. (2023)
The campaign covered roughly 39,000 compounds. About 3,300 (8.5%) were called active. The sample as a whole holds a higher share of actives than the screen did.

test system: HepG2; assay: cytotoxicity call (relative viability < 0.9); settings: 10 µM

Row | Compound | cytotoxicity call
1 | C[C@@H]1CCCCO[C@@H](CN(C)Cc2ccc(Cl)c(Cl)c2)[C@@H](C)CN([C@@H](C)CO)C(=O)c2cc(NC(=O)Cc3ccccc3)ccc2O1 | inactive
2 | COc1ccc(S(=O)(=O)N(C)C[C@@H]2Oc3ccc(NS(=O)(=O)c4ccc(F)cc4)cc3C(=O)N([C@H](C)CO)C[C@@H]2C)cc1 | inactive
3 | O=C(CN1CCOCC1)N[C@H]1CC[C@@H](CCNC(=O)C2CCCCC2)O[C@@H]1CO | inactive
4 | C[C@@H]1CCCCO[C@@H](CN(C)Cc2ccc3c(c2)OCO3)[C@@H](C)CN([C@H](C)CO)C(=O)c2cc(NC(=O)Nc3ccc(C(F)(F)F)cc3)ccc2O1 | active
5 | C[C@@H]1CN([C@@H](C)CO)C(=O)c2cc(NC(=O)Nc3ccccc3)ccc2O[C@@H](C)CCCCO[C@@H]1CN(C)Cc1ccc(C(F)(F)F)cc1 | active
6 | C[C@H]1CN([C@@H](C)CO)C(=O)Cc2cc(NC(=O)NC3CCCCC3)ccc2O[C@H]1CN(C)C(=O)Nc1cccc2ccccc12 | active
7 | Cc1ccc(S(=O)(=O)N(C)C[C@H]2OCCCC[C@H](C)Oc3ccc(NC(=O)Nc4cccc5ccccc45)cc3C(=O)N([C@@H](C)CO)C[C@H]2C)cc1 | inactive
8 | O=C(O)c1cc(=O)cc(C(=O)O)o1 | inactive
9 | O=C(C[C@H]1CC[C@@H]2[C@H](COC[C@@H](O)CN2C(=O)Nc2ccc(Cl)cc2)O1)NC1Cc2ccccc2C1 | inactive
10 | C[C@H](CO)N1C[C@H](C)[C@@H](CN(C)Cc2ccc(C(=O)O)cc2)Oc2ccc(NC(=O)Nc3ccc(C(F)(F)F)cc3)cc2C1=O | inactive
11 | Cc1ccc(S(=O)(=O)N[C@H]2C=C[C@@H](CC(=O)NCCN3CCCCC3)O[C@@H]2CO)cc1 | inactive
12 | [N-]=[N+]=NCc1ccccc1C[C@]1(C(=O)NCc2ccccc2)N=C(c2ccc(OCCCO)cc2)O[C@H]1c1ccccc1 | active
13 | C[C@H](CO)N1C[C@H](C)[C@H](CN(C)S(=O)(=O)c2ccc(F)cc2)OCCCC[C@H](C)Oc2ccc(NS(=O)(=O)c3cn(C)cn3)cc2C1=O | inactive
14 | CC(C)NC(=O)Nc1ccc2c(c1)C(=O)N([C@H](C)CO)C[C@@H](C)[C@H](CN(C)C(=O)Nc1ccc(C(F)(F)F)cc1)OCCCC[C@H](C)O2 | inactive
15 | C[C@H](CO)N1C[C@H](C)[C@@H](CN(C)Cc2ccc(C(F)(F)F)cc2)Oc2ccc(NC(=O)CCCCCC(=O)Nc3ccccc3N)cc2CC1=O | inactive
16 | CC(C)NC(=O)Nc1cccc2c1O[C@H](CN(C)S(=O)(=O)c1cccs1)[C@H](C)CN([C@H](C)CO)C2=O | inactive
17 | COc1ccc(S(=O)(=O)Nc2ccc3c(c2)C(=O)N([C@H](C)CO)C[C@@H](C)[C@H](CN(C)C(=O)Nc2cccc4ccccc24)O3)cc1 | inactive
18 | Cc1noc(C)c1S(=O)(=O)N(C)C[C@H]1OCCCC[C@@H](C)Oc2ccc(NC(=O)Nc3ccc(C(F)(F)F)cc3)cc2C(=O)N([C@@H](C)CO)C[C@@H]1C | inactive
19 | O=C(O)CN1CCCCC1=O | inactive
20 | NCc1nnnn1-c1ccc(F)cc1 | inactive

Row | Compound | cytotoxicity call
21 | C[C@H](CO)N1C[C@H](C)[C@H](CN(C)S(=O)(=O)c2ccc(F)cc2)Oc2ccc(NS(=O)(=O)c3ccc(F)cc3)cc2CC1=O | inactive
22 | C[C@H](CO)N1C[C@H](C)[C@@H](CN(C)Cc2ccc(Cl)c(Cl)c2)Oc2ccc(NC(=O)C3CCCCC3)cc2C1=O | inactive
23 | NC(=O)c1ccc[n+](CC(=O)c2ccccc2)c1 | inactive
24 | C[C@H](CO)N1C[C@H](C)[C@@H](CN(C)S(=O)(=O)c2ccc(Cl)cc2)Oc2ccc(NS(C)(=O)=O)cc2C1=O | inactive
25 | O=C(CCCCCCC(=O)Nc1ccc(C(=O)NCCOCCOCCNC(=O)c2ccc(NC(=O)CCCCCCC(=O)NO)cc2)cc1)NO | inactive
26 | S=C1NCN(CCc2ccccc2)CN1 | inactive
27 | Cc1ccccc1NC(=N)N=C(N)N | active
28 | C[C@H](O)[C@H](O)[C@@H](O)[C@@H](O)/C=N/NC(=O)c1cccc(C(=O)NO)c1 | inactive
29 | COc1ccc(S(=O)(=O)Nc2ccc3c(c2)CC(=O)N([C@H](C)CO)C[C@H](C)[C@@H](CN(C)Cc2ccc(Oc4ccccc4)cc2)O3)cc1 | inactive
30 | C[C@H]1CN([C@@H](C)CO)C(=O)c2cccc(NS(=O)(=O)c3ccc(Cl)cc3)c2O[C@@H]1CN(C)Cc1ccc(C(=O)Nc2ccccc2N)cc1 | inactive
31 | Cc1noc(C)c1S(=O)(=O)N(C)C[C@@H]1Oc2ccc(NS(C)(=O)=O)cc2CC(=O)N([C@H](C)CO)C[C@@H]1C | inactive
32 | Nc1nc(N)c2c(n1)CCCC2 | inactive
33 | CNC(=NC#N)NCCSCc1nc[nH]c1C | inactive
34 | C[C@@H]1CN([C@H](C)CO)C(=O)c2cc(C#Cc3ccncc3)cnc2O[C@H]1CN(C)S(=O)(=O)c1ccccc1F | inactive
35 | O=C(NO)c1cn(-c2cccc(C(=O)N3CCC4(CC3)C(=O)NCN4c3ccccc3)c2)nn1 | active
36 | COc1ccc2c3c(n(c2c1)C)[C@H](CO)N(C[C@]13CN(C1)C(=O)C1CC1)C(=O)CN1CCOCC1 | inactive
37 | O=C(NCc1nc2ccccc2[nH]1)C1=C[C@@H](c2ccc(C(F)(F)F)cc2)C[C@@H](OCc2ccc(CO)cc2)O1 | inactive
38 | Cc1noc(C)c1S(=O)(=O)Nc1ccc2c(c1)C(=O)N([C@@H](C)CO)C[C@H](C)[C@H](CN(C)S(=O)(=O)c1ccc(Cl)cc1)O2 | inactive
39 | C[C@@H]1CN([C@@H](C)CO)C(=O)c2cccc(NC(=O)c3ccncc3)c2O[C@@H]1CN(C)Cc1ccncc1 | inactive
40 | Cc1ccc(S(=O)(=O)N(C)C[C@@H]2OCCCC[C@@H](C)Oc3ccc(NC(=O)Nc4ccc5c(c4)OCO5)cc3C(=O)N([C@@H](C)CO)C[C@@H]2C)cc1 | inactive
